Laboratory results: PubChem BioAssay AID1159580 (chemical genetic matrix, 2015)
About 2,000 (36%) of roughly 5,500 compounds were called active. About 18% were inconclusive and are not listed. Rule as the data show it: active = normalized growth mostly below about 0.91 (no sharp cut-off); inconclusive = no clear call, values can overlap the other calls; inactive = mostly above about 0.92. The list shows a part of the results.

Assay: chemical genetic growth profiling, strain panel (AID 1159580);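 also: tested at 20 µM; growth read once vehicle control cultures reached saturation at 30 °C; 1 = growth at the plate median or of vehicle wells; lower values mean less growth of the strain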
Conditions: S. cerevisiae deletion strains, growth OD

Measured: normalized growth

COc1ccc(-c2oc3ccccc3c(=O)c2O)cc1OC
active: locus YAL021C, strain ccr4, active compounds read low 0.164 | locus YAL026C, strain drs2, active compounds read low 0.512 | locus YAL030W, strain snc1, active compounds read low 0.739 | locus YBL061C, strain skt5, active compounds read low 0.631 | locus YBR009C, strain hhf1, active compounds read low 0.639 | locus YBR023C, strain chs3, active compounds read low 0.587 | locus YBR171W, strain sec66, active compounds read low 0.848 | locus YBR231C, strain swc5, active compounds read low 0.509 | locus YBR279W, strain paf1, active compounds read low 0.697 | locus YCL011C, strain gbp2, active compounds read low 0.617 | locus YCL016C, strain dcc1, active compounds read low 0.782 | locus YCL061C, strain MRC1, active compounds read low 0.753 | locus YCL069W, strain vba3, active compounds read low 0.762 | locus YCR088W, strain abp1, active compounds read low 0.865 | locus YDL040C, strain nat1, active compounds read low 0.902 | locus YDR001C, strain nth1, active compounds read low 0.914 | locus YDR069C, strain doa4, active compounds read low 0.175 | locus YDR137W, strain rgp1, active compounds read low 0.505 | locus YDR159W, strain sac3, active compounds read low 0.748 | locus YDR195W, strain ref2 0.809 | locus YDR297W, strain sur2, active compounds read low 0.557 | locus YDR334W, strain swr1, active compounds read low 0.524 | locus YDR335W, strain msn5, active compounds read low 0.683 | locus YDR392W, strain spt3, active compounds read low 0.553 | locus YEL003W, strain gim4, active compounds read low 0.6 | locus YEL037C, strain rad23, active compounds read low 0.692 | locus YEL061C, strain CIN8 (second series), active compounds read low 0.882 | locus YER015W, strain faa2, active compounds read low 0.4 | locus YER016W, strain bim1, active compounds read low 0.826 | locus YER111C, strain swi4, active compounds read low 0.696 | locus YER155C, strain BEM2 (second series), active compounds read low 0.687 | locus YFR010W, strain ubp6, active compounds read low 0.633 | locus YGL167C, strain pmr1, active compounds read low 0.742 | locus YGL173C, strain kem1, active compounds read low 0.37 | locus YGL240W, strain doc1, active compounds read low 0.772 | locus YGL253W, strain hxk2, active compounds read low 0.544 | locus YHR013C, strain ard1, active compounds read low 0.466 | locus YHR027C, strain rpn1, active compounds read low 0.315 | locus YHR142W, strain chs7, active compounds read low 0.533 | locus YJL092W, strain hpr5, active compounds read low 0.812 | locus YJL095W, strain BCK1 (second series), active compounds read low 0.548 | locus YJL115W, strain asf1, active compounds read low 0.901 | locus YJL129C, strain trk1, active compounds read low 0.721 | locus YJL154C, strain vps35, active compounds read low 0.809 | locus YJL164C, strain tpk1, active compounds read low 0.497 | locus YJL166W, strain qcr8, active compounds read low 0.527 | locus YJL187C, strain SWE1, active compounds read low 0.635 | locus YKL160W, strain elf1, active compounds read low 0.766 | locus YKR026C, strain gcn3, active compounds read low 0.915 | locus YKR091W, strain srl3, active compounds read low 0.875 | locus YLL001W, strain dnm1, active compounds read low 0.692 | locus YLL026W, active compounds read low 0.798 | locus YLL041C, strain sdh2, active compounds read low 0.85 | locus YLR027C, strain aat2, active compounds read low 0.673 | locus YLR221C, strain rsa3, active compounds read low 0.644 | locus YLR258W, strain gsy2, active compounds read low 0.733 | locus YLR262C, strain YPT6 (second series), active compounds read low 0.371 | locus YLR320W, strain mms22, active compounds read low 0.537 | locus YLR342W, strain FKS1, active compounds read low 0.61 | locus YLR357W, strain rsc2, active compounds read low 0.626 | locus YLR370C, strain arc18, active compounds read low 0.785 | locus YLR384C, strain iki3, active compounds read low 0.76 | locus YML120C, strain ndi1, active compounds read low 0.72 | locus YMR058W, strain fet3, active compounds read low 0.113 | locus YMR129W, active compounds read low 0.825 | locus YMR205C, strain PFK2, active compounds read low 0.369 | locus YMR231W, strain pep5, active compounds read low 0.555 | locus YNL071W, strain lat1, active compounds read low 0.715 | locus YNL209W, strain ssb2, active compounds read low 0.222 | locus YNL248C, strain rpa49, active compounds read low 0.783 | locus YNL322C, strain KRE1 (second series), active compounds read low 0.776 | locus YNR049C, strain mso1, active compounds read low 0.889 | locus YOR001W, strain rrp6, active compounds read low 0.678 | locus YOR070C, strain gyp1, active compounds read low 0.772 | locus YOR080W, strain dia2, active compounds read low 0.445 | locus YOR083W, strain WHI5, active compounds read low 0.617 | locus YOR106W, strain vam3, active compounds read low 0.203 | locus YOR265W, strain rbl2, active compounds read low 0.655 | locus YOR270C, strain vph1, active compounds read low 0.32 | locus YOR290C, strain snf2, active compounds read low 0.607 | locus YPL051W, strain arl3, active compounds read low 0.371 | locus YPL078C, strain atp4, active compounds read low 0.74 | locus YPL106C, strain sse1, active compounds read low 0.572 | locus YPL240C, strain hsp82, active compounds read low 0.771
inactive: locus YDL005C, strain med2, active compounds read low 0.915 | locus YGL227W, strain vid30, active compounds read low 0.949 | locus YHR030C, strain SLT2, active compounds read low 1.01 | locus YHR079C, strain IRE1, active compounds read low 0.983 | locus YJL095W, strain BCK1, active compounds read low 0.962 | locus YJR066W, strain TOR1, active compounds read low 0.948 | locus YLR113W, strain HOG1, active compounds read low 0.957 | locus YMR125W, strain sto1, active compounds read low 0.932 | locus YNL183C, strain NPR1, active compounds read low 0.907 | locus YOR231W, strain MKK1, active compounds read low 0.996 | locus YPL256C, strain CLN2, active compounds read low 0.994
